Compound activity from PubChem BioAssay.
Pf Dd2 growth: blocks in vitro growth of P. falciparum Dd2 | P. falciparum Dd2 growth, SYBR Green, 72 h | Potency, µM (doses to about 28.9 µM), for the others: top-dose activity, negative = inhibition, usual class: inhibitors | 120,000 compounds, 4.3% hits; active = well fitted inhibition curve with a large enough effect;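 note: plate controls were DMSO vehicle for no effect and reference drug for full effect; nearly all actives have a fitted effect of over 65% in size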
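Readout: SYBR Green fluorescence, 485 nm excitation, 535 nm emission, after ~16 h lysis at 37C. Before that, Dd2-infected red cells (2.5% hematocrit) grew 72 h with compound, 29 uM top final concentration.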
* = called active by the depositor; i = inactive; [ ] = dose if it differs, or a comment. Shown is part of a subset that was picked to be rich in hits. Potency is the fitted concentration of half-maximal effect.

SMILES	Pf Dd2 growth
O=C1CC(c2ccccc2)N(C(=O)CNS(=O)(=O)c2ccccc2)CCCCCN1 (stereo unspecified)	-19%
O=C(C1CC1)N1Cc2ccccc2NC(=O)C12CCNCC2	20%
O=C(NCc1cccn1Cc1ccccc1)Nc1cccc(C(F)(F)F)c1	8.9µM*
O=C(c1ccsc1)N1CCC(Oc2ccccc2)C1 (stereo unspecified)	-12%
c1ccc(Oc2ccccc2-c2cc3c(cn2)CN(Cc2ccncc2)CCN3)cc1	8.9µM*
COc1ccccc1OCC(=O)Nc1nc2c(s1)CC(C)CC2 (stereo unspecified)	86%
CCCCc1nn(CC(=O)N(C)Cc2ccc(C)o2)c(=O)n1CC	9%
COc1ccc(C(=O)N2CCc3nc(C)nc(-c4ccc(OC)cc4)c3C2)cc1	-9%
COc1ccc(C(=O)N2CCCC(CO)CCNC(=O)CC2)cc1 (stereo unspecified)	-17%
CCCCc1ccc(NC(=O)CN2C(=O)NC(c3ccc(Cl)cc3)C3=C2COC3=O)cc1 (stereo unspecified)	-18%
COC(=O)C1=C(C)NC(=O)NC1c1ccccc1OC (stereo unspecified)	2%
CCn1c2ccccc2c2cc(CN3CCN(Cc4ccccc4F)CC3)ccc21	i
Cc1cc(C)cc(-n2c(SCC(=O)Nc3nnc(C)s3)nc3c([nH]c4ccccc43)c2=O)c1	7%
CCOc1ccccc1NC(=O)c1c(NC(=O)Cc2ccccc2)sc2c1CCCC2	25%
Cc1ccc(CNC(=O)c2oc3ccc(S(=O)(=O)N4CCCC(C)C4)cc3c2C)cc1 (stereo unspecified)	10µM*
CC(=O)N1CCCC1c1nc(C2CN(S(=O)(=O)c3cccnc3)C2)no1 (stereo unspecified)	-21%
COc1ccc(-c2nc(C(C)C)nc3c2CCN(C(=O)N(C)C)CC3)cc1	-23%
Cc1ccc(CNC(=O)CSc2nc3n[nH]c(C)c3c(=N)n2-c2cccc(C)c2)cc1	-13%
CCOC(=O)c1ccc2nc(C)cc(Nc3cccc(C(=O)O)c3)c2c1	1%
Brc1ccc(Nc2c3c(nc4nncn24)CCC3)cc1	4µM*
CC1(C(=O)O)CCN(C(=O)c2ccc3c(c2)OCO3)CC1	-8%
CCOc1ccc(N2CC(c3nc4ccccc4n3CCOc3ccccc3OC)CC2=O)cc1 (stereo unspecified)	13µM*
Cn1c(COc2cccc(CN3CCCC3)c2Cl)nnc1C1CC(N)C1 (stereo unspecified)	-14%
O=C1CCN(C2CCCC2)CCCC(c2nc(-c3cccnc3)no2)CCN1 (stereo unspecified)	0.71µM*
O=C(Cc1c[nH]c2ncc(-c3ccc(Oc4ccccc4)cc3)cc12)N1CCOCC1	-3%[44.1 µM]
SMILES	Pf Dd2 growth
Cc1cc(N2CCC(C)CC2)nc2ccc(NC(=O)Cc3ccccc3Br)cc12	-19%
COc1ccc(-c2nn(C)c3sc(C(=O)N4CCN(c5ccccc5F)CC4)cc23)cc1OC	-11%
COCc1nc(C2CC(N)C2)cc(N2CCC(NS(C)(=O)=O)CC2)n1 (stereo unspecified)	-11%
COCc1nc(NCCCc2c(C)noc2C)cc(C2CC(N)C2)n1 (stereo unspecified)	-6%
O=C(NC1CCCCC1)N1Cc2[nH]cnc2C[C@H]1c1nc(-c2ccncc2)no1	13µM*
CCCc1cc(C(=O)N2CC[C@@H]3[C@@H](CCC(=O)N3CC(C)C)C2)ccn1	-2%
O=C(c1cccc(F)c1)N1CCCC(Cc2noc(-c3ccccc3)n2)C1 (stereo unspecified)	27%
COc1ccccc1CN1CCc2nc(C(=O)Nc3cccc(C(F)(F)F)c3)oc2CC1	-7%
CC(C)c1cc(C(=O)N(C)CCc2noc(C3CC3)n2)nc2ncnn12	-13%
Cc1ccc(-n2c(/C=C/c3cccs3)nc3ccccc3c2=O)cc1C	8.9µM*
O=C(c1ccccc1OCC1CCCN(Cc2ccc(O)c(F)c2)C1)N1CCCCC1 (stereo unspecified)	-24%
CCO[C@H]1CN(C(=O)CCc2ccc(-c3ccc(Cl)cc3)[nH]2)C[C@@H]1O	-20%
O=C(c1ccccc1OC1CCN(C2Cc3ccccc3C2)CC1)N1CCCCC1	-18%
O=C1NCCCCCCN(C(=O)CCc2nc3ccccc3s2)[C@H]2CCC[C@@H]12	-23%
Cn1nc(C2CCCN(C(=O)c3cccnc3)C2)n(-c2ccccc2)c1=O (stereo unspecified)	-19%
O=C([C@@H]1C[C@H](F)CN1S(=O)(=O)c1ccc(F)c(F)c1)N1CCCCC1	-16%
CCN(CC)C1CCOC2(CCN(C(=O)c3sc(C)nc3C)CC2)C1 (stereo unspecified)	47%
CC1=NOC2(CCN([S+](=O)([O-])c3ccccc3)C2)C1 (stereo unspecified)	-7%[44.1 µM]
COCCn1ncc(N2CCC(NC(=O)CC3CCCC3)CC2)cc1=O	11%
Cc1nc2ccccc2n1CCc1nc2c3ccccc3nc(SCC(=O)Nc3cccc(C(F)(F)F)c3)n2n1	i
CC1=C[C@@H](CNC(=O)NC(C)C)[C@H](C(C)C)C[C@H]1CC(=O)NCc1ccccn1	-22%[44.1 µM]
